From PubChem BioAssay (EPA / NIEHS) come the findings set out here.

The target of assay [1] is human RAR-related Orphan Receptor gamma (RORg), RORC (gene 6097) (UniProt P51449). Description: ATG_RORg_TRANS: Attagene TRANS-FACTORIAL HepG2 Assay for human RAR-related Orphan Receptor gamma (RORg) (AID 2283011; active = hit-call score of the fitted dose curve at least 0.9, where 1 is the maximum). In a few lines:
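Readout: reporter transcript induction (RT-PCR, fluorescent primer extension, capillary electrophoresis) after 24 h compound exposure of transiently transfected HepG2 cells carrying a RORg-Gal4 chimera and GAL4-UAS reporters; DMSO served as baseline, with increasing signal fitted.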

Assay [2] addresses Retinoic acid receptor RXR-alpha (Homo sapiens) (UniProt P19793). Description: ATG_RXRa_TRANS: Attagene TRANS-FACTORIAL HepG2 Assay for human Retinoid X Receptor alpha (RXRa) (AID 2283012; active = hit-call score of the fitted dose curve at least 0.9, where 1 is the maximum). An outline of the steps:
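HepG2 cells transiently transfected with GAL4-UAS reporter units and chimeric RXRa-Gal4 protein, treated 24 h. Reporter mRNA measured by RT-PCR, fluorescent labelling, HpaI digestion and capillary electrophoresis. Induction fitted against DMSO.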

Assay [3] concerns the target human Retinoid X Receptor beta (RXRb), RXRB (gene 6257) (UniProt P28702). As to the kind of experiment: ATG_RXRb_TRANS: Attagene TRANS-FACTORIAL HepG2 Assay for human Retinoid X Receptor beta (RXRb) (AID 2283013; active = hit-call score of the fitted dose curve at least 0.9, where 1 is the maximum). In a few lines: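 HepG2 cells were transiently transfected with multiplexed GAL4-UAS reporters and a chimeric RXRb-Gal4 construct, then exposed for 24 h. Reporter mRNA was quantified by RT-PCR, FAM labeling, HpaI digestion and capillary electrophoresis; gain of signal was scored against DMSO.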

Read-out in assay [4]: E-selectin (Homo sapiens) (UniProt P16581)
Description: BSK_3C_Eselectin: BioMAP Diversity Plus: 3C Assay for Eselectin Biomarker Activity (AID 2283015). The note with it: primary human endothelial cells (HUVEC); actives raise or lower the signal. An outline of the steps:
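Primary human umbilical vein endothelial cells (3C system) were dosed with chemical and cell-surface E-selectin measured by ELISA 24 h later. Bidirectional curve fitting used DMSO as negative control and baseline.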

Read-out in assay [5]: Interleukin-1 alpha (IL1a), IL1A (gene 3552)
Description: BSK_BE3C_IL1a: BioMAP Diversity Plus: BE3C Assay for Interleukin-1 alpha (IL1a) Biomarker Activity (AID 2283016). The note with it: primary human bronchial epithelial cells; actives raise or lower the signal. An outline of the steps:
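Human primary bronchial epithelial cells, 24 h chemical exposure; IL-1a quantified by ELISA, fitted bidirectionally against DMSO. Cytotoxicity assessed in parallel by SRB total-protein staining at the time of measurement.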

Read-out in assay [6]: Monocyte Chemoattractant Protein-1 (MCP1), CCL2 (gene 6347)
As to the kind of experiment: BSK_4H_MCP1: BioMAP Diversity Plus: 4H Assay for Monocyte Chemoattractant Protein-1 (MCP1) Biomarker Activity (AID 2283018). Particulars: primary human endothelial cells (HUVEC); actives raise or lower the signal. An outline of the steps: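 Human umbilical vein endothelial cells (4H system) exposed to chemicals for 24 h in 96-well format. MCP-1 measured by ELISA; bidirectional fitting against DMSO, with SRB total-protein staining in parallel cultures for cytotoxicity.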

Read-out in assay [7]: Interleukin-8 (IL8), CXCL8 (gene 3576)
As to the kind of experiment: BSK_3C_IL8: BioMAP Diversity Plus: 3C Assay for Interleukin-8 (IL8) Biomarker Activity (AID 2283020). Particulars: primary human endothelial cells (HUVEC); actives raise or lower the signal. In a few lines:
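Primary human umbilical vein endothelial cells were dosed for 24 h. IL-8 was quantified by ELISA and fitted bidirectionally against DMSO. Cytotoxicity was assessed in parallel cultures by SRB staining at 560 nm.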

Read-out in assay [8]: Monokine induced gamma interferon (MIG), CXCL9 (gene 4283)
Description: BSK_3C_MIG: BioMAP Diversity Plus: 3C Assay for Monokine induced gamma interferon (MIG) Biomarker Activity (AID 2283021). The note with it: primary human endothelial cells (HUVEC); actives raise or lower the signal. An outline of the steps: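 HUVEC primary endothelial cultures dosed with chemical; MIG quantified by ELISA at 24 h. Data fitted bidirectionally against DMSO control, with parallel SRB total-protein staining for cytotoxicity.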

Assay [9] in a line: BSK_3C_SRB: Viability Assessment in the BioMAP Diversity Plus: 3C Assay (AID 2283023).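 Also: fitted both ways against DMSO so a hit may be signal rise or drop.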 The note with it: primary human endothelial cells (HUVEC). An outline of the steps:
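Primary human umbilical vein endothelial cells in the 3C system were read 24 h after compound dosing. Total protein was stained with 0.1% sulforhodamine B after 10% TCA fixation and read at 560 nm, with bidirectional fitting against DMSO as baseline.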

Read-out in assay [10]: Matrix Metallopeptidase 1 (MMP1), MMP1 (gene 4312)
As to the kind of experiment: BSK_BE3C_MMP1: BioMAP Diversity Plus: BE3C Assay for Matrix Metallopeptidase 1 (MMP1) Biomarker Activity (AID 2283024). Particulars: primary human bronchial epithelial cells; actives raise or lower the signal. In a few lines: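 Human primary bronchial epithelial cells (BE3C system) dosed for 24 h; MMP-1 quantified by ELISA. Bidirectional fit against DMSO; cytotoxicity tracked in parallel cultures by SRB total-protein staining.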

A short description of assay [11]: BSK_3C_Vis: BioMAP Diversity Plus: 3C Assay for Morphology Visualization (AID 2283025).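 Also: fitted both ways so gain or loss versus DMSO counts.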 Particulars: primary human endothelial cells (HUVEC). An outline of the steps:
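Human umbilical vein endothelial cell morphology was inspected by light microscopy 24 h after chemical dosing; scored bidirectionally relative to DMSO.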

Read-out in assay [12]: Pselectin, SELP (gene 6403)
Description: BSK_4H_Pselectin: BioMAP Diversity Plus: 4H Assay for Pselectin Biomarker Activity (AID 2283026). The note with it: primary human endothelial cells (HUVEC); actives raise or lower the signal. In a few lines:
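Primary human umbilical vein endothelial cells were treated 24 h, and cell-surface P-selectin was then quantified by ELISA. Bidirectional fit versus DMSO; cytotoxicity checked in parallel cultures by SRB total-protein staining.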

Assay [13] can be described thus: BSK_4H_SRB: Viability Assessment in the BioMAP Diversity Plus: 4H Assay (AID 2283027).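 Also: cells exposed to compound for 24 h before staining.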 The note with it: primary human endothelial cells (HUVEC). An outline of the steps: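 Absorbance at 560 nm of SRB-stained total protein served as the viability read-out in confluent primary human umbilical vein endothelium 24 h after chemical treatment. Curves were fitted bidirectionally against DMSO as negative control.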

Assay [14] can be described thus: BSK_BE3C_SRB: Viability Assessment in the BioMAP Diversity Plus: BE3C Assay (AID 2283028). Particulars: primary human bronchial epithelial cells. An outline of the steps: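 Human primary bronchial epithelial cells were exposed to test chemicals for 24 h. Total protein in parallel cultures was then measured by staining with 0.1% sulforhodamine B after 10% TCA fixation, with absorbance read at 560 nm. Activity was fitted bidirectionally against DMSO.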

Read-out in assay [15]: Thrombomodulin, THBD (gene 7056)
As to the kind of experiment: BSK_3C_Thrombomodulin: BioMAP Diversity Plus: 3C Assay for Thrombomodulin Biomarker Activity (AID 2283029). The note with it: primary human endothelial cells (HUVEC); actives raise or lower the signal. In a few lines: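 Human umbilical vein endothelial cells were exposed to chemicals for 24 h; cell-surface thrombomodulin quantified by ELISA, with bidirectional fitting against DMSO baseline.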

Read-out in assay [16]: Urokinase-type plasminogen activator receptor (uPAR), PLAUR (gene 5329)
Description: BSK_4H_uPAR: BioMAP Diversity Plus: 4H Assay for Urokinase-type plasminogen activator receptor (uPAR) Biomarker Activity (AID 2283030). The note with it: primary human endothelial cells (HUVEC); actives raise or lower the signal. An outline of the steps:
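Primary human umbilical vein endothelial cells were exposed to chemical for 24 h before cell-surface uPAR was quantified by ELISA. Activity was fitted bidirectionally against the DMSO negative control baseline.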

The target in assay [17] is human Thyroid Receptor alpha (THRa1), THRA (gene 7067) (UniProt P10827). As to the kind of experiment: ATG_THRa1_TRANS: Attagene TRANS-FACTORIAL HepG2 Assay for human Thyroid Receptor alpha (THRa1) (AID 2283014; active = hit-call score of the fitted dose curve at least 0.9, where 1 is the maximum). An outline of the steps: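 HepG2 cells transiently transfected with multiplexed GAL4-UAS reporter units for exogenous chimeric THRa1-Gal4; reporter mRNA measured 24 h after dosing by RT-PCR, 6-FAM labelling, HpaI digestion and capillary electrophoresis. Gain-of-signal fitted versus DMSO baseline.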
Chain of human Thyroid Receptor alpha (THRa1), THRA (gene 7067) (P10827 whole entry, looked up, the tested form may be a part): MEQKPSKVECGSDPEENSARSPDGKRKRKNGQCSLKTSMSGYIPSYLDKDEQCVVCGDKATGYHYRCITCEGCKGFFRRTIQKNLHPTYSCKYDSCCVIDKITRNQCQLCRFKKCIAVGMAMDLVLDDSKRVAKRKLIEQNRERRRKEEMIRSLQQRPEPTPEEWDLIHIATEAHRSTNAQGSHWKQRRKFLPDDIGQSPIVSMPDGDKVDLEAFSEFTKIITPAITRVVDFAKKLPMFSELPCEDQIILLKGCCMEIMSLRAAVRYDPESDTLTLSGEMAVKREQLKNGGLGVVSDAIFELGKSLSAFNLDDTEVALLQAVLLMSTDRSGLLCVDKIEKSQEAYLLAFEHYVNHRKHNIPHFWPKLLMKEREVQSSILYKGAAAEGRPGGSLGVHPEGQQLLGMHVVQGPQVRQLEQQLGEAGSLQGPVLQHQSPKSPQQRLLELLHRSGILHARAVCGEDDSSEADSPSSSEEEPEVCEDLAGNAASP

Read-out in assay [18]: Monocyte Chemoattractant Protein-1 (MCP1), CCL2 (gene 6347)
Description: BSK_3C_MCP1: BioMAP Diversity Plus: 3C Assay for Monocyte Chemoattractant Protein-1 (MCP1) Biomarker Activity (AID 2283017). The note with it: primary human endothelial cells (HUVEC); actives raise or lower the signal. An outline of the steps:
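Primary human umbilical vein endothelial cells (3C system) were exposed to test chemical for 24 h, after which MCP-1 was quantified by ELISA. Activity was fitted bidirectionally against DMSO as negative control and baseline.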

Read-out in assay [19]: Human Leukocyte Antigen - DR isotype (HLADR), HLA-DRA (gene 3122)
As to the kind of experiment: BSK_3C_HLADR: BioMAP Diversity Plus: 3C Assay for Human Leukocyte Antigen - DR isotype (HLADR) Biomarker Activity (AID 2283019).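 Also: ELISA of cell-surface HLA-DR on HUVEC 24 h after dosing.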 Particulars: primary human endothelial cells (HUVEC); actives raise or lower the signal. An outline of the steps:
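Primary human umbilical vein endothelial cells (3C system) were dosed with compound and cell-surface HLA-DR was quantified by ELISA at 24 h. Activity was fitted bidirectionally against DMSO as negative control and baseline.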

The target of assay [20] is human Vitamin D Receptor (VDR), VDR (gene 7421) (UniProt P11473). As to the kind of experiment: ATG_VDR_TRANS: Attagene TRANS-FACTORIAL HepG2 Assay for human Vitamin D Receptor (VDR) (AID 2283022; active = hit-call score of the fitted dose curve at least 0.9, where 1 is the maximum). In a few lines:
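HepG2 cells were transiently transfected with multiple GAL4-UAS reporter units, so signal reflects exogenous chimeric receptor-Gal4 activity. After 24 h compound exposure, reporter mRNA was measured by RT-PCR, fluorescent labelling and capillary electrophoresis, fitted for gain of signal versus DMSO.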

Structures are written as SMILES. Values joined by “and” are separate entries in the source; they are usually repeats but may differ in a detail not shown here. Equal values may be shown once. Inconclusive results are not listed. A structure can be active in one record and inactive in another. Active and inactive are the calls of the source. The calls were made as follows, unless noted: active = hit-call score of the fitted dose curve at least 0.9, where 1 is the maximum; inactive = score below 0.9.

Chain of human Retinoid X Receptor beta (RXRb), RXRB (gene 6257) (P28702 whole entry, looked up, the tested form may be a part): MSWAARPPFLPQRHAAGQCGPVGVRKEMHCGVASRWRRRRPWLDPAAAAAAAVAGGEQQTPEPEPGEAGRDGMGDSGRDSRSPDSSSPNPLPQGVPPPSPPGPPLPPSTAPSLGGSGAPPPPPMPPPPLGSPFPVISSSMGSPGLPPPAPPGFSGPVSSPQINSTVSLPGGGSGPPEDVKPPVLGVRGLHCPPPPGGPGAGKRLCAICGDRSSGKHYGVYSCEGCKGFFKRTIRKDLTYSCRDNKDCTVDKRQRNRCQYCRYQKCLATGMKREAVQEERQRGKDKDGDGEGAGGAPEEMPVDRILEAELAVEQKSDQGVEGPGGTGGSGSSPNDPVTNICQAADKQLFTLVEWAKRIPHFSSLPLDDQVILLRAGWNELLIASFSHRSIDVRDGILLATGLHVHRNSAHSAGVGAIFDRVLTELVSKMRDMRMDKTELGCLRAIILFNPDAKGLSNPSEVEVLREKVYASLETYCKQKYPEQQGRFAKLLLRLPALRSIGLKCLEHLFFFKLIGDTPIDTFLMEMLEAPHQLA
Chain of human RAR-related Orphan Receptor gamma (RORg), RORC (gene 6097) (P51449 whole entry, looked up, the tested form may be a part): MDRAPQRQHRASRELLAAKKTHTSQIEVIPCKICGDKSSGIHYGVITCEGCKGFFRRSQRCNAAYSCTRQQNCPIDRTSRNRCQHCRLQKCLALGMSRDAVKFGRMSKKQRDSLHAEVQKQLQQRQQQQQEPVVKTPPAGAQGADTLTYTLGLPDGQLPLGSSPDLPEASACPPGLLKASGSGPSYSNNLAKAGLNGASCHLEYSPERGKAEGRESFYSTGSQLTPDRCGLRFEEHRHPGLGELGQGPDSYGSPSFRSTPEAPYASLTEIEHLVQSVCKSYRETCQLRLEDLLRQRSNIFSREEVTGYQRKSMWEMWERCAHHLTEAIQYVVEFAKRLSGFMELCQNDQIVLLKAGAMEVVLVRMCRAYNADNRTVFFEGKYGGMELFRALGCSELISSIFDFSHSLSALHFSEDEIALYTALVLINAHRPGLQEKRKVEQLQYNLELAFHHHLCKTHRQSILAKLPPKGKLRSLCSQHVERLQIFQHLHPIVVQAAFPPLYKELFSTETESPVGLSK
Chain of E-selectin (Homo sapiens) (P16581 whole entry, looked up): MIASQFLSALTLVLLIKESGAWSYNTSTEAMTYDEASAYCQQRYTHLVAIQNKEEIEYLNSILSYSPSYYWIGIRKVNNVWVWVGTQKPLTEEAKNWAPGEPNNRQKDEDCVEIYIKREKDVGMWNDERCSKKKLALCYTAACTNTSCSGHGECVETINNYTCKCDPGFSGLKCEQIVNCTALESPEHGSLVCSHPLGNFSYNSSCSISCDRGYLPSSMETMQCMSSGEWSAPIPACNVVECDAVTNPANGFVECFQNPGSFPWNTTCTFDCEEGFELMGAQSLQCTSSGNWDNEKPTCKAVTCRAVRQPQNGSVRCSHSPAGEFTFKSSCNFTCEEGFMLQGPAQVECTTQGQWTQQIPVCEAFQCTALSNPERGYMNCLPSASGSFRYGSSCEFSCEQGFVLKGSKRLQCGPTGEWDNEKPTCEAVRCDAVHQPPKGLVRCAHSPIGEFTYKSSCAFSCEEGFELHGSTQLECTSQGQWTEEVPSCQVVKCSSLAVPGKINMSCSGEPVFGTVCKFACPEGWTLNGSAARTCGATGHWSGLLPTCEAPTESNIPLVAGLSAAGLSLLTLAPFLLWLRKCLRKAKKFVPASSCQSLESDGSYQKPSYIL
Chain of Retinoic acid receptor RXR-alpha (Homo sapiens) (P19793 whole entry, looked up, the tested form may be a part): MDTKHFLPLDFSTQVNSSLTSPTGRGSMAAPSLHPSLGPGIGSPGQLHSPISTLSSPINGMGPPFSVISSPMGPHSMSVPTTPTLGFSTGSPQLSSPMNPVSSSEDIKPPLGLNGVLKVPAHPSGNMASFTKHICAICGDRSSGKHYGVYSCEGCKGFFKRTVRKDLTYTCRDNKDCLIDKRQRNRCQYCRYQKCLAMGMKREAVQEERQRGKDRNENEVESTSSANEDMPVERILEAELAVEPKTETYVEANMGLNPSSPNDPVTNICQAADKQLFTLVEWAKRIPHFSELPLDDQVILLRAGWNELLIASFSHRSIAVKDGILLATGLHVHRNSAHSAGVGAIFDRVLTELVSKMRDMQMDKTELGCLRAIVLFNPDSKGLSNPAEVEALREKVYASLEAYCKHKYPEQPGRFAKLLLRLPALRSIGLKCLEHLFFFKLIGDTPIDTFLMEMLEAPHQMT
Chain of human Vitamin D Receptor (VDR), VDR (gene 7421) (P11473 whole entry, looked up, the tested form may be a part): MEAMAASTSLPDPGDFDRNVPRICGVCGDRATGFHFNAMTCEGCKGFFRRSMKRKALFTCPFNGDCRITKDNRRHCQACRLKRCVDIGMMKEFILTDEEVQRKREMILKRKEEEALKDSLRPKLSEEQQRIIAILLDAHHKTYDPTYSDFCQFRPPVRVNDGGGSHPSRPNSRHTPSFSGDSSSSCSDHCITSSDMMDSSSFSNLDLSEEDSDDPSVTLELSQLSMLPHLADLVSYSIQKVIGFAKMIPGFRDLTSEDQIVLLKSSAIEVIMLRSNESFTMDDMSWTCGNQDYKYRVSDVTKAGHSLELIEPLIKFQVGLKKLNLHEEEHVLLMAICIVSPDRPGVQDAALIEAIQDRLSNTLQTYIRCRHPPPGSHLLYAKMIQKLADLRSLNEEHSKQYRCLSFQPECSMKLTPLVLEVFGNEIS

For `CC1(C)[C@H](C(=O)O[C@H](C#N)c2cccc(Oc3ccccc3)c2)[C@@H]1/C=C(\Cl)C(F)(F)F`, the compound was classed as inactive in assay [1], in [2], in assay [3], in assay [4], in assay [5] and in assay [7]. In addition, the outcome in assay [8], in assay [9], in [10], in [11], in assay [12] and in assay [13] was inactive. Further, the outcome in assay [14], in assay [15] and in assay [16] was inactive. The AC50 (in general, the concentration giving half of the maximal activity seen) is 1.11 µM (active) and 4.07 µM (active) in assay [6]; 0.0142 µM (active) in [10].

In the case of `Clc1ccc(C(Cl)(Cl)Cl)cn1`, the compound was classed as inactive in assay [1], in [2] and in assay [3].

For the compound `CCC(C)(C#N)N=NC(C)(C#N)CC` (stereo unspecified), the result in assay [1], in assay [2], in [3], in assay [17], in [4] and in [5] was inactive. Further, the outcome in [18], in assay [6], in assay [19], in [7], in [8] and in [9] was inactive. Further, the result in assay [10], in [11], in [12], in [13], in [14] and in assay [15] was inactive. Further, the result in assay [16] was inactive.

Take `Cl[C@H]1OCCO[C@@H]1Cl`: the call in assay [1], in assay [2], in assay [3] and in assay [17] was inactive.

In the case of `COC(=O)c1cc(Oc2ccc(Cl)cc2Cl)ccc1[N+](=O)[O-]`, the outcome in assay [1], in assay [2] and in [3] was inactive.

On to `COc1ccccc1N`, for which the result in assay [1], in [2], in assay [3], in assay [17], in assay [4] and in assay [5] was inactive. The result in assay [18], in [6], in [7], in assay [8], in assay [9] and in assay [10] was inactive. Also, the outcome in [11], in assay [12], in [13], in [14], in [15] and in [16] was inactive.

Regarding `Cc1ccc(CCl)cc1`, the compound was classed as inactive in assay [1].

With `C1CN2CCN1CC2`, the compound was called inactive in assay [1], in assay [2] and in assay [17].

As for `Clc1cccc(Cl)c1`, the compound was called inactive in assay [1], in assay [3], in assay [17], in assay [4], in [5] and in assay [18]. Further, the outcome in assay [6], in assay [19], in assay [7], in [8], in assay [20] and in [9] was inactive. Besides, the result in assay [10], in [11], in [12], in assay [13], in [14] and in assay [15] was inactive. Further, the outcome in assay [16] was inactive.

As for `Cc1cc(-c2cc(C)c(N)c(C)c2)cc(C)c1N`, the outcome in [1] and in assay [17] was inactive. Moreover, in [3], the half-maximal activity concentration (AC50) is 25.4 µM (active).

For the compound `CC1CC(=O)O1` (stereo unspecified), the compound was classed as inactive in assay [1], in assay [3] and in [20].

Turning to `N#Cc1ccc(Cl)cc1`, the compound was called inactive in assay [1], in assay [2], in [3] and in [20].

For `O=C=Nc1ccc(Cl)cc1`, the compound was called inactive in [1], in assay [3] and in assay [17].

For the compound `NC(=O)c1ccc(N)nc1`, the outcome in assay [1], in [2] and in assay [17] was inactive.

Take `C#CCO`: the compound was called inactive in assay [1], in [3] and in assay [20].
